Records with an inconclusive call do not appear. Entries that show only a call come without a potency. Activity calls are given as the source filed them. Calls come from the whole dose curve; as a rule, active = well fitted cell-killing curve with a large enough effect; inconclusive = small, poorly fitted or top-dose-only effect, or effect the other way; inactive = no such curve, though single readings can be large or run the other way.
Potency is the fitted concentration of half-maximal effect.

This assay can be described thus: qHTS assay to identify small molecule inhibitors of chordoma cells - UCH-1 (AID 1259355). Note: nearly all actives have a fitted effect of over 55% in size. As to conditions: UCH-1 chordoma viability, CellTiter-Glo, 48 h, combination, with auranofin plus four topoisomerase inhibitors; series mostly up to 46.1 µM. The text has this:
NIH Chemical Genomics Center [NCGC]
Chordoma is a rare and slow growing tumor that can occur anywhere along the spine, from the base of the skull to the tailbone. Current treatment options for chordoma is surgery and radiation therapy for those who are not candidates for surgery. But chordomas tend to return in the same location or surrounding areas of the original tumor after surgery and/or radiation. Chemotherapy can slow down the progression of the tumor. As chordoma is slow growing, the general cytotoxic agents that kill fast growing cells are ineffective, and some patients have been reported to respond to molecularly targeted drugs.
NCATS Pharmaceutical Collection (NPC) containing approximately 3000 clinically approved and investigational drugs were used to screen at 15 concentrations in a chordoma cell lines, UCH-1, to identify small molecule compounds that can inhibit chordoma cell growth.
NCGC Assay Protocol Summary:
Human chordoma cell line UCH-1 was dispensed at 800 per well in 4uL of culture medium into white solid bottom 1536-well plates (Corning Life Sciences, Corning, NY) using a Multidrop Combi (Thermo Scientific, Waltham, MA) dispenser. The assay plates were incubated at 37 C and 5% CO2 for an overnight, and then 23nL of compounds dissolved in DMSO and positive control were transferred using a Pintool station (Wako, San Diego, CA). Compound treatment was followed by the addition of 1uL of the combination compounds (1uM Auranofin, 500nM each of Camptothecin, Doxorubicin, Rubitecan, and Topotecan) and assay medium to each well of the assay plates using Flying Reagent Dispenser (FRD, Aurora Discovery, San Diego, CA). The assay plates were incubated at 37 C and 5% CO2 for 48hr. Then 5uL of CellTiter-Glo reagent (Promega Corporation, Madison, WI) was added to each well of the assay plates using FRD. After 30min incubation at room temperature, the luminescence signal was quantified using a ViewLux plate reader (PerkinElmer, Shelton, CT).
In general terms: Quantitative high-throughput screening tests each substance at several concentrations.
For the molecule `Cc1c(C)n(Cc2ccccc2)c2ccc(C(=O)OCCN(C)C)cc12`, the Potency entry is “inactive”.
`CCOC(=O)[C@H](CCc1ccccc1)N[C@@H](C)C(=O)N1Cc2ccccc2C[C@H]1C(=O)O`: the Potency result is “inactive”.
For the molecule `O=C(OCC(O)CO)c1ccccc1Nc1ccnc2cc(Cl)ccc12` (stereo not given), the Potency entry is “inactive”.
The value for `CC(CCc1ccccc1)NCC(O)c1ccc(O)c(C(N)=O)c1` (stereo not given) was “inactive”.
Consider `C[N+]1(CCCCC[N+]2(C)CCCC2)CCCC1`, for which the Potency entry was “inactive”.
Next, `CCC(NC(C)C)C(O)c1ccc(O)c(O)c1` (stereo not given): “inactive”; `C1CCc2nnnn2CC1`: “inactive”.
Next, `CC(=O)Nc1c(I)cc(I)c(C(=O)O)c1I`: “inactive”.
Next, `O=C(Nc1ccc(Oc2ccc(Cl)cc2)c(Cl)c1)c1cc(I)cc(I)c1O`: “inactive”; `OC[C@@H](O)[C@@H](O[C@@H]1O[C@H](CO)[C@H](O)[C@H](O)[C@H]1O)[C@H](O)[C@@H](O)CO`: “inactive”; `CN(C(=O)CN(CCO)CC(=O)N(C)C(C)(C)Cc1ccccc1)C(C)(C)Cc1ccccc1`: “inactive”.
Turning to `CC(C)N=C(N)/N=C(\N)Nc1ccc(Cl)cc1`, the Potency entry is “inactive”.
As for `CCCCCCC[N+](CC)(CC)CCCCc1ccc(Cl)cc1`, the Potency result is “inactive”.
With `NCCc1ccn[nH]1`, the Potency entry was “inactive”.
Next, `CCCCCCc1ccc(O)cc1O`: “inactive”.
For the molecule `O=C1OC(c2ccc(O)cc2)(c2ccc(O)cc2)c2ccccc21`, the Potency result is “inactive”.
Next, `COc1cc(NS(C)(=O)=O)ccc1Nc1c2ccccc2nc2ccccc12`: 28.2 µM (active); `CCCCCC=CCC=CCCCCCCCC(=O)OCC`: “inactive”; `CN(C/C=C/c1ccccc1)Cc1cccc2ccccc12`: “inactive”.
In the case of `Nc1ccc(C(=O)O)cc1`, the Potency entry is “inactive”.
With `Oc1ccc(Cl)c2cccnc12`, the Potency entry was “inactive”.
Next, `O=C(O)c1cc2cc(Cc3cccnc3)ccc2o1`: “inactive”; `C[C@]12CC[C@@H]3c4ccc(O)cc4CC[C@H]3[C@@H]1CC[C@@H]2O`: “inactive”; `C[C@@H]1CN(CCCn2c3ccccc3c3ccccc32)C[C@H](C)N1`: “inactive”.
The value for `c1ccc(OCc2ccc(CCCN3CCOCC3)cc2)cc1` was “inactive”; that for `CC1=C(C(=O)O)N2C(=O)[C@@H](NC(=O)[C@H](N)c3ccc(O)cc3)[C@H]2SC1` was “inactive”.
Next, `CC1(C)CCC(NC(=O)[C@@H](N)CCC(=O)O)CC1`: “inactive”; `CCCCCCCCCCCCCCNCCO`: “inactive”.
With `CN1C(CCl)Nc2cc(Cl)c(S(N)(=O)=O)cc2S1(=O)=O` (stereo not given), the Potency result was “inactive”.
As to `CCC(C(=O)OCCN(CC)CC)c1ccccc1` (stereo not given), the Potency result was “inactive”.
The value for `NC(CO)(CO)CO` was “inactive”; that for `c1ccc(CNCCNCc2ccccc2)cc1` was “inactive”; that for `COc1cc(N)c(Cl)cc1C(=O)NC1CCN(CCCOc2ccc(F)cc2)CC1OC` (stereo not given) was “inactive”.
For the molecule `COc1cc(C=C2CCC/C(=C\c3ccc(O)c(OC)c3)C2=O)ccc1O`, the Potency was 31.6 µM (active).
The value for `CC/C(=C(/CC)c1ccc(O)cc1)c1ccc(O)cc1` was “inactive”; that for `CO/N=C1\CN(c2nc3c(cc2F)c(=O)c(C(=O)O)cn3C2CC2)CC1CN` (stereo not given) was “inactive”.
As for `O=C(CCN1CCC(c2ccccc2)C1)c1ccc2c(c1)OCCO2` (stereo not given), the Potency result was “inactive”.
For `Nc1cc(Cl)c(NC2=NCCN2)c(Cl)c1`, the Potency entry was “inactive”.
Regarding `CC(=O)c1ccc2c(c1)N(CCCN1CCC(CCO)CC1)c1ccccc1S2`, the Potency entry is “inactive”.
Take `O=C(CCCN1CCC(O)(c2ccc(Br)cc2)CC1)c1ccc(F)cc1`: the Potency entry is “inactive”.

Values taken from PubChem BioAssay (NCATS).
